Assay [1] concerns the target Cell division control protein 42 homolog (Homo sapiens) (UniProt P60953). In words: activated mutant Cdc42 GTP-binding inhibitors, dose response, biochemical, multiplex bead flow cytometry, Bodipy-FL-GTP (AID 1333).
For assay [2] the target is unchanged. In words: wildtype Cdc42 GTP-binding inhibitors, dose response, biochemical, multiplex bead flow cytometry, Bodipy-FL-GTP (AID 1334;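 active = fitted half-maximal concentration within the tested range, moderate curve steepness, significant signal drop, and little compound fluorescence or bead-linkage interference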). Particulars: bead-based flow cytometry, Bodipy-FL-GTP binding to GST-Cdc42; at 100 µM (top of the series) unless noted. (In general: In flow cytometry, cells or beads pass a laser one at a time.)
Assay [3] concerns the target GTPase HRas (Homo sapiens) (UniProt P01112). In words: inhibitors of GTP binding to wildtype Ras, dose response, biochemical, multiplex bead flow cytometry (AID 1335;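 active = fitted half-maximal concentration within 10 nM to 100 µM, steepness 0.5 to 2, significant signal drop, low assay interference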). The settings on record: bead-based flow cytometry, Bodipy-GTP binding to GST-Ras; at 100 µM (top of the series) unless noted.
Assay [4] concerns Ras-related protein Rab-7a (dog), GTP binding. In words: Rab7 GTP binding inhibitors, potency, dose response, biochemical, wildtype, multiplex bead flow cytometry (AID 1336; call rule not given here).
Assay [5] addresses Ras-related C3 botulinum toxin substrate 1 (Homo sapiens) (UniProt P63000). Nature of the assay: wildtype Rac1 GTP binding inhibitors, dose response, biochemical, multiplex bead flow cytometry (AID 1340;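 active = dose curve with midpoint inside tested range, moderate steepness, plateau gap beyond fit error, low compound glow and bead-link interference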). The settings on record: GST-Rac1 beads, Bodipy-FL-GTP binding; at 100 µM (top of the series) unless noted.
Assay [6] concerns the target GTPase HRas (Homo sapiens) (UniProt P01112). In words: activated Ras mutant GTP binding inhibitors, dose response, biochemical, multiplex bead flow cytometry (AID 1341;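 active = dose-response curve with midpoint inside the tested range, moderate steepness, significant amplitude and little compound fluorescence or bead-attachment interference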;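 also: GST-tagged constitutively activated Ras mutant immobilized on beads and multiplexed with other GTPases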).

For part of these data: Results with a measured potency or affinity are listed apart. Activity calls are given as the source filed them.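 The calls were made as follows, unless noted: active = fitted half-maximal concentration within the tested dose range, moderate curve steepness, a statistically real signal drop, and little compound fluorescence or tag-binding interference; inactive = the rest.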

Chain of GTPase HRas (Homo sapiens) (P01112 whole entry, looked up): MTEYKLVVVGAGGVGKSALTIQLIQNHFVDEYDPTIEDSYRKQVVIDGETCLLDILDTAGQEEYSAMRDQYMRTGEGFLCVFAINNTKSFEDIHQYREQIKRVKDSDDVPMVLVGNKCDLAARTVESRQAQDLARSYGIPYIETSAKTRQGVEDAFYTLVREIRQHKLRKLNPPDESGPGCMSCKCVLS
Chain of Cell division control protein 42 homolog (Homo sapiens) (P60953 whole entry, looked up): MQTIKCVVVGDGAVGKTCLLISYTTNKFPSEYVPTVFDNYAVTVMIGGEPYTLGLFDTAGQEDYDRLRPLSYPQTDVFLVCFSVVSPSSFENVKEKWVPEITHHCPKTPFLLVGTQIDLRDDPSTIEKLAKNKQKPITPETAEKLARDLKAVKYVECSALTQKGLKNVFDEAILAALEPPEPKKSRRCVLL

For `CCOC(=O)c1ccc(Nc2nc(C(=O)OCC)nc3ccccc23)cc1`, the call in assay [1], in assay [4] and in assay [6] was inactive. Moreover, the fluorescence, percent of control (lower = inhibition) in assay [2] was 66.3%. The same compound displayed a GTP binding, percent of control in assay [3] of 128%. This compound came in with a GTP binding signal, raw median fluorescence (lower = inhibition) (MCF (arbitrary fluorescence units)) in assay [5] of 159.
Take `COC(CNC(=O)C1CCCN1C(=O)OCc1ccccc1)OC` (stereo not given): the outcome in assay [1], in assay [4] and in assay [6] was inactive. The fluorescence, percent of control (lower = inhibition) in assay [2] came out at 46.2%. This compound registered a GTP binding, percent of control in assay [3] of 90.5%. For the same compound, the GTP binding signal, raw median fluorescence (lower = inhibition) (MCF (arbitrary fluorescence units)) in assay [5] turned out to be 333.
For `CCCNC(=O)Cn1c(=O)/c(=C\c2ccc(-c3ccc([N+](=O)[O-])cc3)o2)s/c1=C\C(=O)C(C)(C)C`, the call in assay [1], in assay [4] and in assay [6] was inactive. Also, the fluorescence, percent of control (lower = inhibition) in assay [2] is 115%. Further, the GTP binding, percent of control in assay [3] was determined as 126%. In assay [5], the GTP binding signal, raw median fluorescence (lower = inhibition) (MCF (arbitrary fluorescence units)) amounted to 300.
Consider `CCN(CC)S(=O)(=O)c1ccc2oc(C(=O)N3CCc4ccccc4C3)c(C)c2c1`, for which the outcome in assay [1], in assay [4] and in assay [6] was inactive. For the same compound, the fluorescence, percent of control (lower = inhibition) in assay [2] came to 59.3%. In assay [3], the GTP binding, percent of control worked out at 78%. Moreover, the GTP binding signal, raw median fluorescence (lower = inhibition) (MCF (arbitrary fluorescence units)) in assay [5] was 0.
Consider `COc1ccccc1OCCn1cc(C(=O)O)c2c(C)cccc21`, for which the compound was called inactive in assay [1], in assay [4] and in assay [6]. For the same compound, in assay [2], the fluorescence, percent of control (lower = inhibition) stood at 56.8%. This compound also came in with a GTP binding, percent of control in assay [3] of 202%. This compound also showed a GTP binding signal, raw median fluorescence (lower = inhibition) (MCF (arbitrary fluorescence units)) in assay [5] of 55.3.
Turning to `CCCN1C(=O)/C(=C\C=C2\N(CC)c3ccccc3C2(C)C)SC1=S`, the outcome in assay [1], in assay [4] and in assay [6] was inactive. Further, the fluorescence, percent of control (lower = inhibition) in assay [2] amounted to 104%. In addition, the GTP binding, percent of control in assay [3] was determined as 140%. Besides, the GTP binding signal, raw median fluorescence (lower = inhibition) (MCF (arbitrary fluorescence units)) in assay [5] was found to be 307.
For the compound `O=C(Cn1nc(-c2ccccc2)c2ccccc2c1=O)Nc1ccccn1`, the result in assay [1], in assay [4] and in assay [6] was inactive. For the same compound, the fluorescence, percent of control (lower = inhibition) in assay [2] was determined as 45.6%. The compound also displayed a GTP binding, percent of control in assay [3] of 58.1%. The GTP binding signal, raw median fluorescence (lower = inhibition) (MCF (arbitrary fluorescence units)) in assay [5] came out at 194.
With `O=c1c2ccccc2nc2ccc(NCc3cccs3)nn12`, the compound was called inactive in assay [1], in assay [4] and in assay [6]. Moreover, the fluorescence, percent of control (lower = inhibition) in assay [2] came to 33.1%. The GTP binding, percent of control in assay [3] was determined as 76.2%. The GTP binding signal, raw median fluorescence (lower = inhibition) (MCF (arbitrary fluorescence units)) in assay [5] amounted to 195.
Consider `O=C(COc1ccccc1C(=O)N/N=C\c1ccc(O)c(O)c1)N/N=C/c1ccc(O)c(O)c1`, for which the result in assay [1], in assay [4] and in assay [6] was inactive. Moreover, the fluorescence, percent of control (lower = inhibition) in assay [2] was found to be 38%. This compound also displayed a GTP binding, percent of control in assay [3] of 157%. This compound returned a GTP binding signal, raw median fluorescence (lower = inhibition) (MCF (arbitrary fluorescence units)) in assay [5] of 193.
Take `O=C(C#Cc1ccccc1)c1ccc([N+](=O)[O-])cc1`: the outcome in assay [1], in assay [4] and in assay [6] was inactive. Moreover, in assay [2], the fluorescence, percent of control (lower = inhibition) was 25.5%. This compound also registered a GTP binding, percent of control in assay [3] of 74.2%. The same compound had a GTP binding signal, raw median fluorescence (lower = inhibition) (MCF (arbitrary fluorescence units)) in assay [5] of 264.
In the case of `COc1cc2[nH]c(=S)nc(NCCC(C)C)c2cc1OC`, the compound was called inactive in assay [1], in assay [4] and in assay [6]. Moreover, the fluorescence, percent of control (lower = inhibition) in assay [2] is 29.1%. The compound also had a GTP binding, percent of control in assay [3] of 55.6%. For the same compound, the GTP binding signal, raw median fluorescence (lower = inhibition) (MCF (arbitrary fluorescence units)) in assay [5] came out at 123.
With `COc1cc2ccccc2cc1C(=O)NC(=S)Nc1cccc(C(=O)O)c1`, the call in assay [1], in assay [4] and in assay [6] was inactive. For the same compound, the fluorescence, percent of control (lower = inhibition) in assay [2] is 33.8%. Moreover, in assay [3], the GTP binding, percent of control amounted to 83.3%. In assay [5], the GTP binding signal, raw median fluorescence (lower = inhibition) (MCF (arbitrary fluorescence units)) worked out at 174.
With `COc1cc(/C=N/NC(=O)C(Cc2c[nH]c3ccccc23)NC(=O)OCc2ccccc2)cc([N+](=O)[O-])c1O` (stereo not given), the outcome in assay [1], in assay [4] and in assay [6] was inactive. In addition, the fluorescence, percent of control (lower = inhibition) in assay [2] is 29.6%. In assay [3], this compound gave a GTP binding, percent of control of 74%. In assay [5], the GTP binding signal, raw median fluorescence (lower = inhibition) (MCF (arbitrary fluorescence units)) worked out at 208.
Turning to `Cn1c(=O)c2cc(S(=O)(=O)NCCC(=O)NCc3ccccc3Cl)ccc2n(C)c1=O`, the result in assay [1], in assay [4] and in assay [6] was inactive. Also, the fluorescence, percent of control (lower = inhibition) in assay [2] amounted to 64%. This compound also showed a GTP binding, percent of control in assay [3] of 109%. For the same compound, in assay [5], the GTP binding signal, raw median fluorescence (lower = inhibition) (MCF (arbitrary fluorescence units)) turned out to be 122.
Consider `Cc1cc(C(F)F)n2nc(C(=O)Nc3ccc(S(=O)(=O)NC45CC6CC(CC(C6)C4)C5)cc3)nc2n1`, for which the outcome in assay [1], in assay [4] and in assay [6] was inactive. The fluorescence, percent of control (lower = inhibition) in assay [2] came out at 35%. In assay [3], the GTP binding, percent of control turned out to be 82.9%. In assay [5], the GTP binding signal, raw median fluorescence (lower = inhibition) (MCF (arbitrary fluorescence units)) turned out to be 254.

These data come from PubChem BioAssay.
